Assay results taken from the supplement of paper PMC6555819.

How the values were obtained:
Experiment in all cases: PBM binding z-score (relative to random genomic background probes); higher = stronger binding; sequences stand for … in GC…GCGATTGACAGCGTAGAATGAAGG
[1] = test system: RARb homodimer (NR concentration 270 nM)
In short: (§1)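 Probes were double-stranded and carried 34-nt variable regions with direct-repeat seeds, single-nucleotide variants, half-site ablations and random human genomic background sequences, printed on custom Agilent 4×180K protein-binding microarrays. Arrays were incubated 1 h with ligand-free nuclear receptor dimers in PBS pH 7.4, 2% milk, 0.02% Triton X-100, 1 mM DTT, 0.2 mg/mL BSA and 0.4 mg/ml salmon testes DNA. Antibodies against each partner (one per run) detected binding, and scanned fluorescence was regression-normalized. Binding z-scores use the random background probes as reference.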

[2] = test system: RARg:RXRa (NR concentration 270 nM, RXRa partner concentration 90 nM)
In short: as §1

[3] = test system: RARg homodimer (NR concentration 270 nM)
In short: as §1

[4] = test system: RXRa DBDmut IVT, anti-RXR (DBD mutation: RXRa K156A/R161A, NR concentration 90 nM)
In short: as §1

[5] = test system: RXRa homodimer (NR concentration 180 nM)
In short: as §1

[6] = test system: THRa:RXRa (NR concentration 90 nM, RXRa partner concentration 90 nM)
In short: as §1

[7] = test system: THRa homodimer (NR concentration 90 nM)
In short: as §1

[8] = test system: VDR homodimer (NR concentration 270 nM)
In short: as §1

Sequence	PBM binding z-score [1]	PBM binding z-score [2]	PBM binding z-score [3]	PBM binding z-score [4]	PBM binding z-score [5]	PBM binding z-score [6]	PBM binding z-score [7]	PBM binding z-score [8]
GGAACGAGGGCATTCGAATTGATAGCATGGCGAT	0.601	1.21	1.55	3.14	0.908	0.827	-0.231	1.99
ATCGAAAGGTCGAAGGTGATTATACCCACCCGAA	2.14	4.11	3.87	0.956	4.77	1.97	0.193	0.477
GATACAGGGTCAGCTAGGGGCCAGAGTATGGAAA	3.52	6.94	4.94	1.25	4.43	3.62	0.639	0.774
CAACCTAGGTCAAGAGGTCAAAGTCCGCTTCCCG	5.47	8.21	7.78	3.12	8.82	4.18	2.41	4.38
ATATGTAGGTTACATCCGTGTCATTCAGGCTATG	1.2	1.59	1.21	1.02	1.08	1.4	0.344	0.511
CCAAGCAGGCCAATCTGGGTCACTCAAGGCTTGA	2.26	1.4	1.34	0.0779	1.25	3.74	0.319	0.154
TCTGCTAGGTCAGTTGGTCAACTAACGAGCTGCC	2.71	2.82	3.64	0.186	1.03	1.43	-0.321	-0.774
TAGTCTAGGTCATTGGGCCAGTATAGTACGCATC	3.08	3.92	4.79	1.95	3.26	3.32	1.55	1.87
CGTCAAAGTTCAAGGTAACGTATCAGAAAGCAGC	3.97	5.22	6.45	4.52	4.44	3.06	1.44	3.38
ATATGTTGGTTACATCCGGGTCATTCAGGCTATG	2.54	1.79	1.29	0.674	2.18	3.16	2.45	2.26
TGAATGAGGTTAAAGATCAGGGACCGTGGCGTCG	0.662	2.38	0.948	0.631	3.61	2.39	0.453	0.608
CCTAGTTGGTCAAGGTCAGACACGCTATAGGTAC	3.62	3.19	3.82	1.56	2.73	3.34	2.57	2.29
TGTCAAAGTTCCAAGGTAACGTAAGTATCCACAC	0.222	0.298	0.719	-0.251	0.443	1.72	1.09	-0.0741
ATCTCTAGGTAAAGTGCAGTGAAAGATCGATAGA	0.108	0.474	0.497	0.0332	0.222	0.316	-0.174	-0.0309
TCTCGGAGGACACAAAAGGTCAGAGCTCGACATC	4.4	4.67	4.91	1.15	3.9	3.41	1.1	1.02
ACGATTAGTTGAGACGAGGGCAACCGATAGGTTG	0.939	0.385	0.643	-0.112	0.354	2.41	-0.196	0.605
GCTTACGGCTCAAAGGTTATAGCATGAATAGAAT	1.05	1.29	0.586	0.213	1.93	1.21	-0.314	-0.204
GCTTGTAGATCAAGCTTAAGAAAGACTAAGCTAA	-1.31	-0.516	-0.459	-0.635	-0.645	-0.583	-1.48	-0.457
ATCTCTAGGTAACAAGTTCAGTCAAAGAGAGGAC	1.92	1.45	1.43	1.09	0.866	1.62	1.12	2.65
CAAACTAGGACAAGAGGTCAAAGTCCGCTTCCCG	4.38	5.63	4.63	2.33	6.3	3.92	1.89	4.42
CGGCAAAGTTCAAGGTAACGTAACAGAAAGCAGC	3.52	5.32	6.01	4.49	4.62	2.79	0.581	2.71
TATACAGGGTCAGAGGCCAGAGTACGAATGTCGA	3.01	4.21	4.27	1.39	4.32	2.74	0.817	2.2
ATACGTAGGTTAAGGGTCATTCAGGTTGGTTCGC	4.06	5.01	3.58	2.11	6.29	3.72	1.6	4.36
TCTATTAGTTGAAGGGCAACCGGCGAGTCCGTTT	1.33	0.436	0.37	1.69	0.567	0.217	0.172	0.963
CGTCCAAGGTCAGAAGGTCAGTGAAAGCGACGTG	5.32	7.13	6.77	2.87	5.71	4.12	1.8	2.18
TCGTGTAGATCAAGCAGGTTAAGAAAGCCTGAGT	-0.0651	-0.125	-0.344	0.445	0.247	0.168	-0.744	-0.0255
ATCTCTTGGTAACAAGTTCAGTGAAAGAGAGGAC	1.67	0.629	1	1.09	0.531	0.831	0.489	2.61
CGAACTAGGTCAGAACAGGGCAGTGAAGGATGAT	2.52	2.65	3.35	0.463	1.28	2.69	0.148	0.0633
ACAGACAGGTGAGTGCAGGTAACTCAGCTGGACG	-0.104	0.091	0.426	0.222	0.412	1.69	-0.612	0.269
